Values joined by “and” are separate entries in the source; they are usually repeats but may differ in a detail not shown here. Equal entries are not always repeated. About 2,000 (36%) of roughly 5,500 compounds were called active. Inconclusive results (about 18%) are left out. Rule as the data show it: active = normalized growth mostly below about 0.91 (no sharp cut-off); inconclusive = no clear call, values can overlap the other calls; inactive = mostly above about 0.92. This is one part of the list.
Assay: chemical genetic growth profiling, strain panel (AID 1159580);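 also: tested at 20 µM; growth read once vehicle control cultures reached saturation at 30 °C; 1 = growth at the plate median or of vehicle wells; lower values mean less growth of the strain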
Conditions: S. cerevisiae deletion strains, growth OD

Measured: normalized growth

N[C@H](Cc1cc(I)c(Oc2ccc(O)c(I)c2)c(I)c1)C(=O)O
inactive: locus YAL013W, strain DEP1, stronger effect = lower value 1.01 | locus YAL021C, strain ccr4, stronger effect = lower value 1.03 | locus YAL026C, strain drs2, stronger effect = lower value 0.982 | locus YAL030W, strain snc1, stronger effect = lower value 1 | locus YBL061C, strain skt5, stronger effect = lower value 0.994 | locus YBR021W, strain FUR4, stronger effect = lower value 0.989 | locus YBR023C, strain chs3, stronger effect = lower value 0.986 | locus YBR171W, strain sec66, stronger effect = lower value 0.996 | locus YBR229C, strain ROT2, stronger effect = lower value 1 | locus YBR231C, strain swc5, stronger effect = lower value 1 | locus YBR279W, strain paf1, stronger effect = lower value 0.991 | locus YCL011C, strain gbp2, stronger effect = lower value 1 | locus YCL016C, strain dcc1, stronger effect = lower value 0.981 | locus YCL029C, strain bik1, stronger effect = lower value 1.01 | locus YCL061C, strain MRC1, stronger effect = lower value 0.987 | locus YCL069W, strain vba3, stronger effect = lower value 1 | locus YCR088W, strain abp1, stronger effect = lower value 1 | locus YDL005C, strain med2, stronger effect = lower value 1 | locus YDL035C, strain GPR1, stronger effect = lower value 0.992 | locus YDL040C, strain nat1, stronger effect = lower value 1.01 | locus YDL074C, strain BRE1, stronger effect = lower value 0.939 | locus YDL101C, strain DUN1, stronger effect = lower value 0.998 | locus YDL134C, strain PPH21, stronger effect = lower value 1 | locus YDL185W, strain tfp1, stronger effect = lower value 0.996 | locus YDL192W, strain arf1, stronger effect = lower value 0.987 | locus YDR001C, strain nth1, stronger effect = lower value 1.01 | locus YDR069C, strain doa4, stronger effect = lower value 0.992 | locus YDR101C, strain arx1, stronger effect = lower value 0.974 | locus YDR137W, strain rgp1, stronger effect = lower value 0.985 | locus YDR150W, strain NUM1, stronger effect = lower value 1.05 | locus YDR159W, strain sac3, stronger effect = lower value 0.978 | locus YDR162C, strain NBP2, stronger effect = lower value 0.999 | locus YDR195W, strain ref2 1 | locus YDR297W, strain sur2, stronger effect = lower value 0.996 | locus YDR334W, strain swr1, stronger effect = lower value 0.997 | locus YDR335W, strain msn5, stronger effect = lower value 0.999 | locus YDR388W, stronger effect = lower value 0.985 | locus YDR392W, strain spt3, stronger effect = lower value 0.748 | locus YDR502C, strain sam2, stronger effect = lower value 0.977 | locus YEL003W, strain gim4, stronger effect = lower value 0.998 | locus YEL037C, strain rad23, stronger effect = lower value 1 | locus YEL061C, strain CIN8 (second series), stronger effect = lower value 1 | locus YEL061C, strain CIN8, stronger effect = lower value 1.01 | locus YER015W, strain faa2, stronger effect = lower value 1 | locus YER016W, strain bim1, stronger effect = lower value 0.995 | locus YER110C, stronger effect = lower value 1 | locus YER111C, strain swi4, stronger effect = lower value 0.993 | locus YER155C, strain BEM2 (second series), stronger effect = lower value 0.958 | locus YER155C, strain BEM2, stronger effect = lower value 0.997 | locus YER167W, strain BCK2, stronger effect = lower value 0.946 | locus YFR010W, strain ubp6, stronger effect = lower value 0.997 | locus YGL078C, strain dbp3, stronger effect = lower value 0.98 | locus YGL086W, strain mad1, stronger effect = lower value 0.946 | locus YGL167C, strain pmr1, stronger effect = lower value 1 | locus YGL173C, strain kem1, stronger effect = lower value 0.952 | locus YGL227W, strain vid30, stronger effect = lower value 0.993 | locus YGL240W, strain doc1, stronger effect = lower value 0.973 | locus YGL248W, strain PDE1, stronger effect = lower value 0.998 | locus YGL253W, strain hxk2, stronger effect = lower value 0.981 | locus YGR078C, strain PAC10, stronger effect = lower value 0.966 | locus YGR135W, strain pre9, stronger effect = lower value 0.959 | locus YGR229C, strain SMI1, stronger effect = lower value 0.981 | locus YGR252W, strain gcn5, stronger effect = lower value 0.87 | locus YHR013C, strain ard1, stronger effect = lower value 0.971 | locus YHR027C, strain rpn1, stronger effect = lower value 0.997 | locus YHR030C, strain SLT2, stronger effect = lower value 0.997 and 1.05 | locus YHR079C, strain IRE1 (second series), stronger effect = lower value 0.999 | locus YHR079C, strain IRE1, stronger effect = lower value 1.05 | locus YHR094C, strain hxt1, stronger effect = lower value 0.999 | locus YHR129C, strain ARP1, stronger effect = lower value 1 | locus YHR142W, strain chs7, stronger effect = lower value 0.964 | locus YHR200W, strain rpn10, stronger effect = lower value 0.992 | locus YIL066C, strain RNR3, stronger effect = lower value 0.951 | locus YIL073C, strain SPO22, stronger effect = lower value 0.967 | locus YIL125W, strain kgd1, stronger effect = lower value 0.99 | locus YIR030C, strain dcg1, stronger effect = lower value 0.993 | locus YJL092W, strain hpr5, stronger effect = lower value 0.998 | locus YJL095W, strain BCK1, stronger effect = lower value 0.964 and 1.04 | locus YJL115W, strain asf1, stronger effect = lower value 0.998 | locus YJL129C, strain trk1, stronger effect = lower value 0.97 | locus YJL134W, strain LCB3, stronger effect = lower value 1 | locus YJL154C, strain vps35, stronger effect = lower value 1 | locus YJL168C, strain set2, stronger effect = lower value 0.996 | locus YJL187C, strain SWE1 (second series), stronger effect = lower value 1.01 | locus YJL187C, strain SWE1, stronger effect = lower value 1.01 | locus YJR043C, strain POL32, stronger effect = lower value 0.996 | locus YJR066W, strain TOR1, stronger effect = lower value 0.99
active: locus YBR009C, strain hhf1, stronger effect = lower value 0.893 | locus YDR318W, strain mcm21, stronger effect = lower value 0.917 | locus YJL095W, strain BCK1 (second series), stronger effect = lower value 0.865 | locus YJL164C, strain tpk1, stronger effect = lower value 0.911 | locus YJL166W, strain qcr8, stronger effect = lower value 0.884

Source: PubChem BioAssay AID1159580 (chemical genetic matrix, 2015)
